Data from ChEMBL document CHEMBL3988442, “University of Dundee, Small-Polar-MMV Screening Library” (2021).
Screen size: about 38,000 compounds; about 1,200 (3.2%) showed an effect of 50% or more. The median lay at about -58%. This excerpt belongs to a sample that is enriched for strong results.

System: Plasmodium falciparum
Test: Calibr Malaria Delayed Death Assay SOP
Type: functional, organism-based
Design: scale not given: in the data most compounds retested in dose-response had high values
Conditions: concentration 4.99e-06 (unit not given; other assays of the set use mol/L)

Row | Compound | Percent Effect [%]
1 | CCN1CCN(C[C@H]2CC[C@@H](Cc3ccc4c(c3)OCO4)O2)CC1 | -22.56
2 | O=C(CC(SC1CCCCC1)C(=O)O)c1ccc(Br)cc1 (centres undefined) | -115.9
3 | O=C(c1ccn(-c2ccc(F)cc2)n1)N(CCO)Cc1cccnc1 | -20.41
4 | Cc1cccc(CSc2nnc(C)n2CC(N)=O)c1 | -106.3
5 | Cc1ccc(CNC[C@H]2Cn3cc(-c4ccccc4)nc3CO2)cc1 | -116.4
6 | CC1(C)CN(CCC(=O)NCc2cccc(Cl)c2)CC[C@]1(C)O | 51.99
7 | N#CCCN(Cc1ccco1)C(=O)CN1CCCC1c1cccs1 (centres undefined) | 2.269
8 | O=S1(=O)CCC(S(=O)(=O)c2cccc(S(=O)(=O)N3CCCCCC3)c2)C1 (centres undefined) | -52.35
9 | O=C1NCC2(CCCN(C(=O)c3c[nH]nc3C3CCCCC3)C2)O1 (centres undefined) | -117.3
10 | O=C(NCCc1cccs1)NC1CCN(c2ncccn2)CC1 | -296.1
11 | Cc1cc(C(=O)N2CCCC2c2nnc3n2CCCCC3)on1 (centres undefined) | -57.59
12 | OC(CNc1ccncn1)CN1CCCCCC1 (centres undefined) | -2.039
13 | COCCN1CCN(Cc2c(C)noc2C)Cc2ccc(C)nc21.O=C(O)C(F)(F)F.O=C(O)C(F)(F)F | -62.13
14 | CCn1cc(CN2CCCC(COc3ccc(F)cc3)C2)cn1 (centres undefined) | 75.3
15 | CCN(C(=O)CN1CCCC1c1ccc(F)cc1)c1ccccc1C (centres undefined) | -25.99
16 | CCCn1cc(S(=O)(=O)N[C@H]2CN(CC(N)=O)C[C@@H]2C2CC2)cn1 | -97.89
17 | Cc1csc(CNC(=O)NCC2(c3ccc4c(c3)OCO4)CC2)n1 | -58.48
18 | O=C1NCCCC[C@@H]1NC(=O)C1(N2CCCCC2)Cc2ccccc2C1 | -107.8
19 | CN1CCN(c2nccc(-c3cncnc3C3CCCCC3)n2)CC1 | 60.54
20 | Cc1cc(N2CCCN(c3ccnc(C)c3)CC2)ccn1 | -92.15
21 | CC(C)Nc1ncnc2c1CCN(C(=O)NCc1cccc(F)c1)CC2 | -3.86
22 | Cc1nc(Oc2ccccc2F)sc1C(=O)O | -115.2
23 | N#Cc1csc(CNCCOc2ccccc2)c1 | -47.61
24 | CN(Cc1cccc(F)c1)C(=O)CS(=O)(=O)Cc1c(Cl)cccc1Cl | 82.58
25 | Fc1ccc(Oc2ccc(CNCC3CNc4ccnn4C3)cn2)cc1 (centres undefined) | -107.9
26 | CCn1ncnc1CN1CCc2[nH]cnc2C1c1ccccn1 (centres undefined) | -50.88
27 | CCN(C(=O)CN1CCn2c(C)nnc2C1)C1=CCCCC1 | 8.289
28 | Cl.Cl.Cn1cnc2c(N3CCCC3)nc(C3CCNCC3)cc21 | -34.14
29 | Cc1nc(N(C)C)nc(NCCc2ccccn2)c1C | -11.2
